Screening data: PubChem BioAssay, several laboratories
ALR inh = blocks human ALR sulfhydryl oxidase activity. purified ALR, DTT oxidation, H2O2 HRP-luminol luminescence. 290,000 compounds, 3.8% hits. inhibition, % (concentration not given with the values). AID 485317;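 active = mean replicate inhibition above about 79%, with every replicate also reaching it, limit read from the data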
Target sequence (P55789 whole entry, looked up): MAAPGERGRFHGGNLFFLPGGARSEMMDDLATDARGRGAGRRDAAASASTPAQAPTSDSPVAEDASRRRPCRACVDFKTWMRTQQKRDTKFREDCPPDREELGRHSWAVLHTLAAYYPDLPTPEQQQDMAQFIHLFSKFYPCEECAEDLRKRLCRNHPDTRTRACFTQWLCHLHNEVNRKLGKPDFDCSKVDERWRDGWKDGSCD
PREPL inh = human PREPL enzyme inhibition. inhibition, % at 5.96 µM. AID 2751. recombinant PREPL, fluorescence polarization activity-based probe. Q4J6C6. 320,000 compounds, 0.68% hits; in the data active = inhibition above about 43%
AI-2 QS modul = Vibrio harveyi AI-2 quorum sensing modulation; activity change, % at 7.5 µM; 300,000 compounds, 0.4% hits; Vibrio harveyi JMH597 AI-2 luminescence/OD600 ratio, 9 h; active compounds read low; strain lacks LuxN and CqsS sensors; 0 = neutral-control median; in the data active = activity change below about -75%, passing the limit was not always enough;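 note: luminescence divided by OD600 gain over 9 h not by final OD600 alone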
CHT allo act = human CHT allosteric activation; B-score at 10 µM; CHT-expressing cells, membrane potential dye, choline EC20; active compounds read high; LV-AA mutant CHT in HEK293 cells; Q9GZV3; 310,000 compounds, 0.49% hits;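 active = initial fluorescence not abnormally high and integrated response B-score, plate-corrected, over 3 SD above library mean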
CHT inh = inhibitors of human choline transporter CHT; 310,000 compounds, 0.86% hits; CHT-expressing cells, membrane potential dye, choline response; active compounds read low; B-score at 10 µM;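 active = B-score over 3 SD under the library average, and starting fluorescence ratio not unusually high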;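 note: choline stimulus applied at its EC90 after an EC20 pre-addition; B-score computed on integrated fluorescence ratio after choline addition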
Hits are given with their value. Most compounds without a hit are left out; they make up all but 5% or so of the library.

How did CCOC(=O)CCS(=O)(=O)c1nc(-c2ccccc2)cc(C(F)(F)F)n1 do in these assays?
ALR inh: 87.0; PREPL inh: inactive; AI-2 QS modul: inactive; CHT allo act: inactive; CHT inh: inactive

Results for CC(=O)N1CCN(CC(=O)NC(=O)Nc2ccc3c(c2)OCCO3)CC1 ?
ALR inh: inactive; PREPL inh: inactive; AI-2 QS modul: inactive; CHT allo act: inactive; CHT inh: inactive

How did CC(=O)N1CCN(C(=O)C2CCN(S(=O)(=O)c3ccccc3C(F)(F)F)CC2)CC1 do in these assays?
ALR inh: inactive; PREPL inh: inactive

Results for Cc1ccnc(NC(=O)c2cnc(Cl)c(Cl)c2)c1 ?
PREPL inh: inactive; AI-2 QS modul: inactive; CHT allo act: inactive; CHT inh: inactive

Results for CCC(C)NS(=O)(=O)c1ccc(OCC(=O)N2CCCCC2)cc1 (centres undefined) ?
ALR inh: inactive; PREPL inh: inactive; AI-2 QS modul: inactive; CHT allo act: inactive; CHT inh: inactive

Results for Cc1ccc(CN(Cc2cc3cc4c(cc3[nH]c2=O)OCCO4)Cc2nnnn2Cc2ccco2)cc1 ?
ALR inh: inactive; PREPL inh: inactive; AI-2 QS modul: inactive; CHT allo act: inactive; CHT inh: inactive

How did CCn1c(C)cc(/C=C2/SC(=S)N(CC(=O)O)C2=O)c1C do in these assays?
ALR inh: 99; PREPL inh: inactive; AI-2 QS modul: inactive; CHT allo act: inactive; CHT inh: inactive

What do the screens show for `NC(=O)c1c(NC(=S)Nc2ccc(F)cc2)sc2c1CCCC2`?
ALR inh: 90; PREPL inh: inactive; AI-2 QS modul: inactive; CHT allo act: inactive; CHT inh: inactive

Results for CC(C)(C)c1ccc(Cn2c(=N)n(CC(O)c3ccco3)c3ccccc32)cc1 (centres undefined) ?
PREPL inh: inactive; AI-2 QS modul: inactive; CHT allo act: inactive; CHT inh: -6.6

How did O=C(CSc1nnc2ccc(-c3cccnc3)nn12)Nc1ccccc1F do in these assays?
ALR inh: inactive; PREPL inh: inactive; AI-2 QS modul: inactive; CHT allo act: inactive; CHT inh: inactive

Results for Nc1cccc(Nc2ncnc3ccccc23)c1 ?
ALR inh: 98.9; PREPL inh: inactive; AI-2 QS modul: inactive; CHT allo act: inactive; CHT inh: inactive

How did CCc1nnc(NS(=O)(=O)c2ccc(NC(=O)c3cc(Cl)ccc3[N+](=O)[O-])cc2)s1 do in these assays?
ALR inh: inactive; AI-2 QS modul: inactive; CHT allo act: inactive; CHT inh: inactive

Results for COC(=O)CCCCC1SCC(NC(=O)c2ccccc2)C1=O (centres undefined) ?
PREPL inh: inactive; AI-2 QS modul: inactive; CHT allo act: inactive; CHT inh: inactive

What do the screens show for `COc1cc(CNC2CCCC2)cc(Br)c1OCC(=O)Nc1ccccc1C`?
ALR inh: inactive; PREPL inh: inactive; AI-2 QS modul: inactive; CHT allo act: inactive; CHT inh: inactive

How did Cc1cc(NS(=O)(=O)c2ccc(NC(=O)c3ccc(Br)o3)cc2)nc(C)n1 do in these assays?
ALR inh: inactive; PREPL inh: inactive; AI-2 QS modul: inactive; CHT allo act: inactive; CHT inh: inactive

Results for COc1ccc(NS(=O)(=O)c2ccc3oc(SC(C)C(N)=O)nc3c2)cc1 (centres undefined) ?
ALR inh: inactive; PREPL inh: inactive; AI-2 QS modul: inactive; CHT allo act: inactive; CHT inh: inactive

Results for Cc1cc(C)c2c(=O)[nH]c(SCC(=O)c3ccc(C)c(C)c3)nc2n1 ?
ALR inh: 98; PREPL inh: inactive; AI-2 QS modul: inactive; CHT allo act: inactive; CHT inh: inactive

What do the screens show for `O=C1CCCC/C1=C\Nc1ccc(S(=O)(=O)Nc2cnc3ccccc3n2)cc1`?
ALR inh: inactive; PREPL inh: inactive; AI-2 QS modul: inactive; CHT allo act: inactive; CHT inh: inactive

How did Cc1cc(-c2n[nH]c(=S)n2/N=C/c2cc([N+](=O)[O-])ccc2Cl)n[nH]1 do in these assays?
AI-2 QS modul: inactive

Results for O=C(O)c1ccccc1Nc1ccccc1 ?
ALR inh: 99; PREPL inh: inactive; CHT allo act: inactive; CHT inh: inactive

How did CCn1c(CNc2ccc(C)cc2)nnc1SCC(=O)NCc1ccccc1 do in these assays?
ALR inh: 86; PREPL inh: inactive; AI-2 QS modul: inactive; CHT allo act: inactive; CHT inh: inactive

How did O=C(NC1CCN(Cc2ccccc2)CC1)c1ccc(S(=O)(=O)NCc2ccco2)cc1 do in these assays?
ALR inh: inactive; PREPL inh: inactive; AI-2 QS modul: inactive; CHT allo act: inactive; CHT inh: inactive

How did FC(F)(F)c1cc(-c2ccco2)nc(NCc2ccccc2)n1 do in these assays?
ALR inh: 97.8; PREPL inh: inactive; AI-2 QS modul: inactive; CHT allo act: inactive; CHT inh: inactive

Results for COc1cccc(C=Nc2ccc3c(c2)OCCO3)c1O ?
ALR inh: 87; PREPL inh: inactive; AI-2 QS modul: inactive; CHT allo act: inactive; CHT inh: inactive
